PubChem BioAssay (EPA / NIEHS)
The source made the active and inactive calls. How the source made its calls: active means hit-call score of the fitted dose curve at least 0.9, where 1 is the maximum; inactive means score below 0.9.

assay: ATG_M_32_CIS: Attagene CIS-FACTORIAL HepG2 Assay for M32 Transcription Factor (Internal Marker) (AID 2282949); conditions: HepG2 Attagene cis-factorial M32 reporter, mRNA; actives raise or lower the signal;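 further: background control marker of the multiplexed CIS panel rather than a real target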
Procedure, shortened: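 Using DMSO as baseline, bidirectional curve fits were applied to reporter mRNA signals. These came from transiently transfected HepG2 cells exposed for 24 h, with RNA analysed by RT-PCR, FAM primer extension, HpaI digestion and CE.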

outcome, inactive:
O=C(O)CC(O)C(=O)O (stereo unspecified), CC(C)=CCCC(C)=CC=O, C=CC(=C)CCC=C(C)C, CC[C@H]1OC(=O)[C@H](C)[C@@H](O[C@H]2C[C@@](C)(OC)[C@@H](O)[C@H](C)O2)[C@H](C)[C@@H](O[C@@H]2O[C@H](C)C[C@H](N(C)C)[C@H]2O)[C@](C)(O)C[C@@H](C)C(=O)[C@H](C)[C@@H](O)[C@]1(C)O, O=C1CCC(N2C(=O)c3ccccc3C2=O)C(=O)N1 (stereo unspecified), C[C@](N)(Cc1ccc(O)c(O)c1)C(=O)O, Nc1cccc(N)c1, Cn1c(=O)c2c(ncn2C)n(C)c1=O, Nc1nc2ncc(CNc3ccc(C(=O)N[C@@H](CCC(=O)O)C(=O)O)cc3)nc2c(=O)[nH]1, CC(=O)OCCC(C)C, O=P(OC(CCl)CCl)(OC(CCl)CCl)OC(CCl)CCl, CCCC(=O)OCC, COc1cccc(-c2ccc(/C=C\CN3CCCCCC3)cc2Cl)c1, O=C(OC[C@H]1O[C@@H](OC(=O)c2cc(O)c(O)c(OC(=O)c3cc(O)c(O)c(O)c3)c2)[C@H](OC(=O)c2cc(O)c(O)c(OC(=O)c3cc(O)c(O)c(O)c3)c2)[C@@H](OC(=O)c2cc(O)c(O)c(OC(=O)c3cc(O)c(O)c(O)c3)c2)[C@@H]1OC(=O)c1cc(O)c(O)c(OC(=O)c2cc(O)c(O)c(O)c2)c1)c1cc(O)c(O)c(OC(=O)c2cc(O)c(O)c(O)c2)c1, CCOCCOCCOCCO, O=C(O)c1cccc(N(Cc2cccnc2)c2ccc(OC(F)F)c(OC(F)F)c2)c1
